This passage reports outcome and AC50 results from PubChem BioAssay (EPA / NIEHS).

Assay [1] concerns the target Nuclear receptor subfamily 4 group A member 2 (Homo sapiens) (UniProt P43354). The experiment in a line: ATG_NURR1_TRANS: Attagene TRANS-FACTORIAL HepG2 Assay for human Nuclear Receptor Related Protein 1 (NURR1) (AID 2282985; active = hit-call score of the fitted dose curve at least 0.9, where 1 is the maximum). The note with it: HepG2 Attagene TRANS reporter, mRNA readout. In outline:
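HepG2 / transient MRTU transfection / 24 h compound exposure / RT-PCR + CE fluorescence of reporter mRNA / gain-of-signal vs DMSO.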

The target of assay [2] is Transcriptional activator Myb (Homo sapiens) (UniProt P10242). The experiment in a line: ATG_Myb_CIS: Attagene CIS-FACTORIAL HepG2 Assay for human Myeloblastosis (Myb) Proto-Oncogene Transcription Factor (AID 2282986). The note with it: HepG2 Attagene CIS-FACTORIAL Myb reporter transcription; actives raise or lower the signal. In outline:
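Transiently transfected HepG2 cells, treated 24 h. Reporter mRNA quantified by RT-PCR/capillary electrophoresis; bidirectional fit relative to DMSO.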

Assay [3] addresses Nuclear respiratory factor 1 (Homo sapiens) (UniProt Q16656). The experiment in a line: ATG_NRF1_CIS: Attagene CIS-FACTORIAL HepG2 Assay for human Nuclear Respiratory Factor 1 (NRF1) Orphan Gene (AID 2282987). The note with it: HepG2 NRF1 cis-element reporter, Attagene multiplex; actives raise or lower the signal. In outline:
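Cells (HepG2, transient MRTU transfection) are exposed to compound for 24 h, then RNA isolated and reporter mRNA amplified and fluorescently labelled. Fragments are separated by capillary electrophoresis; signal change is fitted bidirectionally relative to DMSO.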

Assay [4] in a line: ATG_NFI_CIS: Attagene CIS-FACTORIAL HepG2 Assay for human Nuclear Factor I (NFI) (AID 2282989). To be noted: HepG2 cis-regulatory reporter, NFI response element transcription; actives raise or lower the signal. In outline:
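HepG2 cells transiently transfected with cis-element-driven multiplexed reporter transcription units, dosed for 24 h. Reporter mRNA quantified by RT-PCR, fluorescent labelling, HpaI digestion and capillary electrophoresis; bidirectional fit versus DMSO baseline.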

For assay [5], the target named is Myc proto-oncogene protein (Homo sapiens) (UniProt P01106). The experiment in a line: ATG_Myc_CIS: Attagene CIS-FACTORIAL HepG2 Assay for human Myelocytomatosis (Myc) Proto-Oncogene Transcription Factor (AID 2282990). To be noted: HepG2, Attagene cis-reporter transcription factor activity; actives raise or lower the signal. In outline:
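Transiently transfected HepG2 cells bearing cis-promoter reporter units for endogenous transcription factors; 24 h exposure. Reporter mRNA measured by RT-PCR, 6-FAM primer extension, HpaI cut and capillary electrophoresis; bidirectional fit relative to DMSO.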

Assay [6] can be described thus: ATG_NRF2_ARE_CIS: Attagene CIS-FACTORIAL HepG2 Assay for human Nuclear Factor Erythroid 2 Related Factor 2 (NFR2) response to Antioxidant Response Elements (ARE) (AID 2282992).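 As to AC50: reporter mRNA level measured by RT-PCR and capillary electrophoresis fluorescence.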 To be noted: HepG2 Attagene ARE/NRF2 reporter, transcription factor activity; actives raise or lower the signal. The essentials:
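Transient MRTU transfection of HepG2; 24 h compound exposure; TriZol RNA, RT with oligo(dT), PCR, 6-FAM primer extension, HpaI cut, CE. Bidirectional fit vs DMSO.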

Assay [7] is described as follows: ATG_M_06_TRANS: Attagene TRANS-FACTORIAL HepG2 Assay for M06 Transcription Factor (Internal Marker) (AID 2282983; active = hit-call score of the fitted dose curve at least 0.9, where 1 is the maximum;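 also: reporter transcript level by RT-PCR then capillary electrophoresis fluorescence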). The note with it: HepG2 Attagene TRANS M06 internal marker reporter. In outline: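 Internal-marker background readout from a multiplexed TRANS reporter system in HepG2; 24 h dosing; mRNA induction quantified by RT-PCR plus capillary electrophoresis fluorescence; DMSO as negative control and baseline.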

Assay [8] can be described thus: ATG_NF_kB_CIS: Attagene CIS-FACTORIAL HepG2 Assay for human Nuclear Factor Kappa B (NF-kB) (AID 2282991). To be noted: HepG2 Attagene cis-factorial NF-kB reporter mRNA; actives raise or lower the signal. In outline: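 Measures mRNA induction of an NF-kB-responsive cis-element reporter in HepG2 cells transfected with multiple reporter units, sampled 24 h post-dosing; quantified by fluorescence after RT-PCR and capillary electrophoresis, fitted for activation or inhibition against DMSO.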

Assay [9] is described as follows: ATG_M_32_TRANS: Attagene TRANS-FACTORIAL HepG2 Assay for M32 Transcription Factor (Internal Marker) (AID 2282984; active = hit-call score of the fitted dose curve at least 0.9, where 1 is the maximum;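 also: transcript level of a background control reporter unit measured by RT-PCR and capillary electrophoresis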). The note with it: HepG2 Attagene TRANS M32 internal marker reporter. The essentials: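 Capillary electrophoresis of 6-FAM-labelled reporter fragments gives the signal; data fitted for gain over DMSO negative control. Source: HepG2 cells bearing transient multiple reporter transcription units, 24 h exposure.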

Inconclusive results are not listed. The source made the active and inactive calls. The calls were made as follows, unless noted: active = hit-call score of the fitted dose curve at least 0.9, where 1 is the maximum; inactive = score below 0.9.

Myc proto-oncogene protein (Homo sapiens), sequence (P01106 whole entry, looked up): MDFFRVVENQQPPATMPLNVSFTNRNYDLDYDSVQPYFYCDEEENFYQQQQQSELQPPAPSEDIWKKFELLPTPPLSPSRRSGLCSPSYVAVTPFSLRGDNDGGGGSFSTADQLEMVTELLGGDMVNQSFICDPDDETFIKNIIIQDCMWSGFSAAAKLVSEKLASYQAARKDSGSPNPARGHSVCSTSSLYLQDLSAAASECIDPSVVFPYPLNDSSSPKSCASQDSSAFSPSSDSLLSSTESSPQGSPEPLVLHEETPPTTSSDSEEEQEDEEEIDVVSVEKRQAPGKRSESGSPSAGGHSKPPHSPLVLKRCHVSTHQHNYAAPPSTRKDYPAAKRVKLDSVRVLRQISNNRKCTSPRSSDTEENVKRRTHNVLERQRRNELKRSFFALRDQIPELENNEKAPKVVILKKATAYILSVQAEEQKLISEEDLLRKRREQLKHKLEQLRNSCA
Nuclear respiratory factor 1 (Homo sapiens), sequence (Q16656 whole entry, looked up, the tested form may be a part): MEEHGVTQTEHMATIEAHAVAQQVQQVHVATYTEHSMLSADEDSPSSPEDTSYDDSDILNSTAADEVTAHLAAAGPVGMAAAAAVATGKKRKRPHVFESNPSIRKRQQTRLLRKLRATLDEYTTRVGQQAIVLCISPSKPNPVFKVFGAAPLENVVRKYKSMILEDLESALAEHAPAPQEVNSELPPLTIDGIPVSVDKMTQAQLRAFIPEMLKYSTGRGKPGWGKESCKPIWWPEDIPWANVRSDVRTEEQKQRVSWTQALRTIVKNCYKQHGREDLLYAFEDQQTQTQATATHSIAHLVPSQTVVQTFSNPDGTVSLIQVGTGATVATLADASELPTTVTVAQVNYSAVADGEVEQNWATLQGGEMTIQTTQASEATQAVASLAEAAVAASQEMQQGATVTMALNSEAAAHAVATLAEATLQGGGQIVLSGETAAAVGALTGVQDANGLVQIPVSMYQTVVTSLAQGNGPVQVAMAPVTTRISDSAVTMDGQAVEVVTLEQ
Transcriptional activator Myb (Homo sapiens), sequence (P10242 whole entry, looked up): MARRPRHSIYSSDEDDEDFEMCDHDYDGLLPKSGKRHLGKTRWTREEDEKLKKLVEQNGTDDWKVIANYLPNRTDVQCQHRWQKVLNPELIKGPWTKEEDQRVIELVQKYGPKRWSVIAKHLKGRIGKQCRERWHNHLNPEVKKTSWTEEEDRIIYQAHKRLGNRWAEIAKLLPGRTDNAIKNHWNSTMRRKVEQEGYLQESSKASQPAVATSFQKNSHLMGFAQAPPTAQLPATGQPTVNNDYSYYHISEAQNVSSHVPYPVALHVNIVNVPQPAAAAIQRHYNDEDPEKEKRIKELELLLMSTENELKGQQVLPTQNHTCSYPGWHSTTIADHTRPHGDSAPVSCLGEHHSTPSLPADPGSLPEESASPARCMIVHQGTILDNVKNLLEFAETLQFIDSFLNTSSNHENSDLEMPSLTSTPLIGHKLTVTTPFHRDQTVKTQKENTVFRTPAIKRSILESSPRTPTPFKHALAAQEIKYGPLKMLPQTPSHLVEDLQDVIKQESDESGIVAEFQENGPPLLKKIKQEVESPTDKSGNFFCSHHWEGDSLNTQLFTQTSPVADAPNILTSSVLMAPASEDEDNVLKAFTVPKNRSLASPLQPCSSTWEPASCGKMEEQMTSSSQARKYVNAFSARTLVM
Nuclear receptor subfamily 4 group A member 2 (Homo sapiens), sequence (P43354 whole entry, looked up): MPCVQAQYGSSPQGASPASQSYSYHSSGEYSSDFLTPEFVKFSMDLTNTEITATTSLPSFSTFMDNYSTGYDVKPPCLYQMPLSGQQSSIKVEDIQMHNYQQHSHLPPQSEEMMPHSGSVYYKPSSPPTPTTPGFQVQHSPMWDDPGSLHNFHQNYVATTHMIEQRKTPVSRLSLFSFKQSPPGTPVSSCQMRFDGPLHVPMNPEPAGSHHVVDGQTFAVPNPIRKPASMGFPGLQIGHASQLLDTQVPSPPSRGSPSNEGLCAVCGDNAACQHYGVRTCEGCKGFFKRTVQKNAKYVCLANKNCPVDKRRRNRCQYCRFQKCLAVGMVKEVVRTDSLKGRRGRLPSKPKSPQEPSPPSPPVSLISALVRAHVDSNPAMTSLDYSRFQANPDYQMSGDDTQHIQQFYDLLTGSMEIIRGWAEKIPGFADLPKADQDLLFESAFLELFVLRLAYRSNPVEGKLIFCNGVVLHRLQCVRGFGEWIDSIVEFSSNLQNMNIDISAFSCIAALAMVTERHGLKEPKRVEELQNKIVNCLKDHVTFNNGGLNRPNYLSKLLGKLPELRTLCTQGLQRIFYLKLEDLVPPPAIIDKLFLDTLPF

On to `Cc1cn([C@H]2C=C[C@@H](CO)O2)c(=O)[nH]c1=O`, for which the outcome in assay [1], in [2], in assay [3], in assay [4], in [5] and in assay [6] was inactive.
What is called AC50 is the midpoint of the concentration-response curve, whichever way the signal moves. Turning to `CC1=C(C)S(=O)(=O)CCS1(=O)=O`, the result in assay [7], in assay [2], in assay [3], in assay [4], in assay [5] and in assay [8] was inactive. The AC50 in assay [6] was 17.8 µM (active).
In the case of `C/C=C/c1ccc(OC)cc1`, the outcome in [2], in assay [3], in assay [5], in assay [8] and in assay [6] was inactive.
Turning to `CC(C)COC(=O)CCCCC(=O)OCC(C)C`, the result in assay [9], in [2], in assay [3], in assay [5], in [8] and in assay [6] was inactive.
As to `CCCCCCCCCCCCCCCCO`, the result in [7], in assay [2], in assay [3], in assay [5], in assay [8] and in assay [6] was inactive.
In the case of `CCCCCCC(CCCCCCCCCCC(=O)OCC(COC(C)=O)OC(C)=O)OC(C)=O` (stereo not drawn), the compound was classed as inactive in [7], in assay [2], in [3], in [4], in [5] and in assay [8]. Also, the compound was called inactive in assay [6].
As for `CCc1nc(N)nc(N)c1-c1ccc(Cl)cc1`, the compound was classed as inactive in [7], in assay [2] and in [4]. Besides, the AC50 was 48.8 µM (active) in assay [3], 166 µM (active) in assay [5] and 2.15 µM (active) in [6].
In the case of `CC(COCC(C)OC(=O)c1ccccc1)OC(=O)c1ccccc1` (stereo not drawn), the result in [7], in assay [2], in [3], in assay [4], in assay [5] and in assay [6] was inactive.
`CCCCC(CC)COP(=O)(OCC(CC)CCCC)OCC(CC)CCCC` (stereo not drawn): the call in [7], in assay [2], in [3], in assay [4], in [5] and in assay [8] was inactive. For the same compound, the outcome in assay [6] was inactive.
Turning to `Cc1occc(=O)c1O`, the compound was classed as inactive in assay [2], in assay [3], in [4], in assay [5], in [8] and in [6].
`CO[C@@H]1COCC[C@@H]1N[C@@H]1CC[C@@](C(=O)N2CCc3ncc(C(F)(F)F)cc3C2)(C(C)C)C1`: the result in assay [2], in assay [3], in [4], in [5], in [8] and in assay [6] was inactive.
As for `O=C1OC(c2ccc(O)cc2)(c2ccc(O)cc2)c2ccccc21`, the compound was called inactive in assay [2] and in assay [3]. Besides, the AC50 in assay [5] was 180 µM (active); in [8], 176 µM (active); in assay [6] it was 177 µM (active).
Take `Nc1nc(Cl)nc2c1ncn2[C@H]1C[C@H](O)[C@@H](CO)O1`: the result in [7], in assay [2], in assay [3], in [5] and in assay [6] was inactive. Also, the AC50 in assay [8] is 16.9 µM (active).
`C=CCCCCCCCCCCCC`: the compound was called inactive in [1], in assay [2], in assay [3], in assay [4], in [5] and in assay [8]. In assay [6], the outcome was inactive.
For `CCC(C)N(C)C(=O)c1cc2ccccc2c(-c2ccccc2Cl)n1` (stereo not drawn), the result in assay [9], in assay [1], in assay [2], in assay [4], in [5] and in assay [8] was inactive. The AC50 in assay [3] is 63 µM (active); in [6], 16.8 µM (active).
As to `COC(=O)CCC(=O)OC`, the call in assay [2], in assay [3], in assay [5], in assay [8] and in assay [6] was inactive.
For `Cc1ccc(C(C)(C)C)c(O)c1`, the compound was classed as inactive in assay [7], in assay [2] and in assay [3]. Also, the AC50 was 100 µM (active) in assay [5], 164 µM (active) in [8] and 65.3 µM (active) in assay [6].
In the case of `O=C(O)c1[nH]n(-c2ccc(S(=O)(=O)O)cc2)c(=O)c1N=Nc1ccc(S(=O)(=O)O)cc1`, the outcome in assay [7], in assay [2], in assay [3], in assay [4], in [5] and in assay [8] was inactive. Further, the result in assay [6] was inactive.
With `Cc1cc(SC2=C(O)C[C@@](CCc3ccc(N)cc3)(C(C)C)OC2=O)c(C(C)(C)C)cc1CO`, the outcome in assay [9], in [2], in [3], in assay [5] and in assay [8] was inactive. In assay [6], the half-maximal activity concentration (AC50) was 4.49 µM (active).
Consider `CC(=O)OC1CC(C)OC(C)O1` (stereo not drawn), for which the call in [9], in assay [1], in [2], in [3], in assay [5] and in assay [8] was inactive. Moreover, the AC50 in [6] was 68.9 µM (active).
For the compound `CCCC(=O)O`, the result in assay [1], in assay [2], in assay [3], in assay [4], in assay [5] and in assay [8] was inactive. Moreover, the outcome in assay [6] was inactive.
As for `Oc1ccccc1O`, the compound was classed as inactive in assay [9], in assay [1], in assay [2], in [3], in [4] and in [5]. In [6], the AC50 is 13.1 µM (active).
On to `CC1(C)C(=O)NC(=O)N1CO`, for which the outcome in assay [1], in assay [2], in assay [3], in assay [4], in [5] and in [8] was inactive. In addition, the result in [6] was inactive.
As to `CCOCCOCCO`, the compound was called inactive in [9], in assay [2], in [3], in assay [5], in [8] and in assay [6].
Regarding `CC(C)c1cccc(C(C)C)c1`, the compound was classed as inactive in [2], in assay [3], in [4], in assay [5], in assay [8] and in assay [6].
